In the OligoGym collection:

molecular target: TUBA8; test: pooled miR-30 sensor sort-seq; sequence = guide strand; details: shRNA
Further: reference of the scale not given here.

Sequence	sensor-assay potency score (higher = more potent)
TTGATCTTGCTAGCTTGAGCAT	-0.893
TTTCTTCTTCAAACGAATCAGT	-0.469
AATAGCGACATTCACATCCTTG	-0.744
TCATCATCGTTGATCTTGCTAG	-0.473
TCGCACTTCACCATCTGGCTGT	-0.0578
TCGAACTTGTGGTCGAGGCGGG	-0.697
TACATGAGGTCGAACTTGTGGT	-0.814
TTTCTTGCCATAATCCAGGGAG	-0.376
ATTGAGGACACAATCTGACTGA	0.101
TGATCTTGCTAGCTTGAGCATC	-1.14
TTGAGGACACAATCTGACTGAT	-0.409
TTGAGGTTGGTATAGGTAGGGC	-0.964

molecular target: TUBAL3; test: as above; details: shRNA

Sequence	sensor-assay potency score (higher = more potent)
TTCATTGTTGGTACTGACCCAC	0.0791
TTCAATTAGGTCTACATTCAAG	-1.3
TTGTCCACCATGAAGGTACAGT	-0.604
